Bioassay records (PubChem)
In the library only some 1.2% were active in any assay of this set; here they are far more common.
RGS7-Gao: regulators of human RGS7-Galphao interaction | P09471 | Multiplexed bead flow cytometry, RGS7-Galphao binding; actives lie on both sides | binding response (% of control), % at 10 µM | 220,000 compounds, 0.35% hits | AID 1439; in the data active = binding response below about 49% or above about 150%; inconclusive = no clear call, values can overlap the other calls; inactive = in between;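 note: fluorescent Galphao held in activated GDP-AlF4 state binding bead-coupled RGS7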
Target sequence (P09471 whole entry, looked up): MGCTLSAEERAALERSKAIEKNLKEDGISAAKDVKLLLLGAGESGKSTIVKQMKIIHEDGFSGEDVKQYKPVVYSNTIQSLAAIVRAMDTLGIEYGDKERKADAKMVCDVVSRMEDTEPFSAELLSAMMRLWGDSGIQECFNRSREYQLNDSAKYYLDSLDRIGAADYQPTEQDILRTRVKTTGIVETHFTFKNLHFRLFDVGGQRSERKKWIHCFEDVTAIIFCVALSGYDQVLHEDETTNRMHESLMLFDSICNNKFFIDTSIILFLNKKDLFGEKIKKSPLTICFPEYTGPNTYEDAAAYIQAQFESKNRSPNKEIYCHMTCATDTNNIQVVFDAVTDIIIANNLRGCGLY
GSH fluor: GSH bead compound fluorescence profile. GSH beads flow cytometry, compound fluorescence 488/530 nm; hits give high values. fluorescence (KMESF) at 10 µM. 190,000 compounds, 0.25% hits. AID 1776; in the data active = fluorescence above about 89;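 note: glutathione beads carrying GST-tagged Bcl family fusion proteins plus one bare bead set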
RGS16-Gao: RGS16-Galphao interaction regulator (human); 220,000 compounds, 0.38% hits; binding response (% of control), % at 10 µM; bead-based flow cytometry RGS16-Galphao binding, fluorescence; actives lie on both sides; call rule not given here;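 note: Galphao activated by GDP with aluminum fluoride before binding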
Target sequence (O15492 whole entry, looked up): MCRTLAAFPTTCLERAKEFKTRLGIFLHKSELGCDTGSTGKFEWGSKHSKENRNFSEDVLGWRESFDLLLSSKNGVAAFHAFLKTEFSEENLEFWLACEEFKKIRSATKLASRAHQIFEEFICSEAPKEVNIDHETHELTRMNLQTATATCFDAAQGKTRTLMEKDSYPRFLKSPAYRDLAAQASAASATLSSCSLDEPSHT
Target sequence (P09471 whole entry, looked up): as the sequence (P09471 whole entry, looked up) above
Avidin bead fluor: compound fluoresces at 488/530 nm on avidin beads. compound fluorescence 488/530 nm, flow cytometry; hits give high values. fluorescence (KMESF) at 10 µM. 220,000 compounds, 0.38% hits. AID 1775; in the data active = fluorescence above about 47
RGS4-Gao reg: human RGS4-Galphao interaction regulation. binding response (% of control), % at 10 µM. P09471. AID 1415. 220,000 compounds, 0.33% hits. Multiplexed bead flow cytometry, RGS4-Galphao binding; actives lie on both sides; in the data active = binding response below about 49% or above about 150%; inactive = in between;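 note: fluorescent Galphao activated with aluminum fluoride binding bead-coupled RGS4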
RGS8-Gao: modulates binding of RGS8 to human Galphao; multiplexed bead flow cytometry; actives lie on both sides; 220,000 compounds, 0.34% hits; response (percent of control binding), % at 10 µM; in the data active = response below about 60% or above about 140%; inactive = in between;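 note: Galphao activated as the GDP aluminium fluoride complex binding bead-coupled RGS8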
Each line names hits and unclear results; the compound was inactive in the other large screens; [ ] = dose if it differs, or a comment.

COc1cc(C2NC(=O)NC(c3ccccc3)=C2C(C)=O)c(Cl)cc1OCC(=O)O (stereo unspecified)	RGS7-Gao inconclusive
COc1ccc(NC(=O)CCN2CCN(S(=O)(=O)c3cc(Cl)ccc3Cl)CC2)cc1	Avidin bead fluor 60
COc1cc(CN2CCCC(C(=O)c3ccc4c5c(cccc35)CC4)C2)cc(OC)c1O (stereo unspecified)	none
O=c1c2ccccc2oc2nc(-c3cccs3)n(CCc3ccccc3)c(=O)c12	none
Cc1onc(-c2ccccc2Cl)c1C(=O)OCC(=O)Nc1ccc2c(c1)OCO2	GSH fluor 263
CSc1ccc(NC(=O)c2cccnc2)cc1C#N	RGS7-Gao inconclusive
CCOC(=O)c1cnn(-c2ncnc3sc4c(c23)CCC4)c1N	Avidin bead fluor 52
COC(=O)CNC(=O)c1ccc(C)s1	none
CCSC1=N/C(=C\c2ccc3c(c2)OCO3)C(=O)S1	none
CCOc1ccc2nc(Nc3nc(CSc4nnnn4-c4ccccc4)cc(=O)[nH]3)nc(C)c2c1	none
CCOC(=O)c1c(C)[nH]c(C2=NNC(=NC3CC3)SC2)c1C	none
O=C(NCc1ccccc1)NCc1cccs1	none
Oc1ccc(C=Nc2ccc3ncccc3c2)c(O)c1	Avidin bead fluor 69
Cc1onc(-c2ccccc2Cl)c1C(=O)OCC(=O)N1CCCc2ccccc21	GSH fluor 267
Cc1ccnc2nc(C(=O)NC3=NCCS3)nn12	none
COc1ccc(/C=C(/CC(=O)NCc2ccc(Cl)cc2)c2nc3ccccc3s2)cc1	none
N#CC1(NC(=O)CN2CCN(S(=O)(=O)c3ccccc3F)CC2)CCCC1	RGS7-Gao inconclusive (no result: GSH fluor)
Cc1ccc(-c2cc(C(=O)N/N=C/c3ccco3)n[nH]2)s1	none
CC(C(=O)N1c2ccc(F)cc2CCC1C)N1C(=O)c2ccccc2C1=O (stereo unspecified)	Avidin bead fluor 48
O=C1c2ccccc2NC(c2ccc3c(c2)OCCO3)N1c1ccc2c(c1)OCCO2 (stereo unspecified)	GSH fluor 262
CCc1ccccc1N1CC23C=CC(O2)C(C(=O)OCC(C)C)C3C1=O (stereo unspecified)	Avidin bead fluor 56
O=C(CSc1nc2ccccc2o1)N1CCCC1	GSH fluor 260
CCOc1cccc(NC(=O)C2CC(=O)N(c3ccc(F)cc3)C2)c1 (stereo unspecified)	none
CCCCOc1ccc(-c2nc(SCC(N)=O)n[nH]2)cc1	none
Oc1c(Cl)cc(Cl)c2cccnc12	none
COCCN1C(=O)c2ccccc2C(C(=O)Nc2ccc3c(c2)OCCO3)C1c1ccc(F)cc1 (stereo unspecified)	Avidin bead fluor 62
COc1ccc(OC)c(C(=O)CSc2nc3ccccc3n2CC(=O)NC(C)(C)C)c1	GSH fluor 270
CCc1nc2c(sc3nc4c(cc32)COC(C)(C)C4)c(=O)n1Cc1ccco1	Avidin bead fluor 65
Cc1ccc(-c2nc(-c3cccnc3)no2)cc1	Avidin bead fluor 56
O=C1CSC(=S)N1Cc1cccnc1	none
O=C(CN1C(=O)COc2ccccc21)N(Cc1ccc2c(c1)OCO2)CC1CCCO1 (stereo unspecified)	none
Cc1ccc(-c2nc3ccccc3c(=O)n2NC(=O)COc2ccccc2)cc1	GSH fluor 231
N#Cc1ccc(Cl)cc1NC(=O)COC(=O)c1ccc2c(c1)OCCO2	Avidin bead fluor 66
O=S(=O)(NCc1ccccn1)c1ccc(Cl)s1	none
CCOC(=O)C1CCCN(C(=O)c2ccccc2SCCOC)C1 (stereo unspecified)	Avidin bead fluor 102
COc1ccc(N2CCN(Cc3oc(CO)cc(=O)c3O)CC2)cc1	GSH fluor 250
Cc1cccc(N2CCN(Cc3cc(=O)n4ccsc4n3)CC2)c1C	none
C=C(C)Cn1cnc2cc(C)c(C)cc21	none
O=C(O)c1cccc(N=NN2CCOCC2)c1	none
CCC(Sc1ccc(C(=O)O)cc1)C(=O)O (stereo unspecified)	Avidin bead fluor 50
O=C(O)C1C2C=CC(C2)C1C(=O)N1CCOCC1 (stereo unspecified)	none
CC(=O)c1ccc(NS(=O)(=O)c2ccc(N)cc2)cc1	none
CN1CCC(N(C)C(=O)c2sc3cc(F)ccc3c2Cl)CC1	RGS7-Gao inconclusive, Avidin bead fluor 136
O=C1S/C(=C\c2ccc(N3CCOCC3)o2)C(=O)N1Cc1ccc(F)cc1	RGS7-Gao 152.8[activator], RGS4-Gao reg 164.8[activator]
O=C(OCCCCN1C(=O)c2ccccc2C1=O)c1ccc(S(=O)(=O)N2CCCC2)cc1	GSH fluor 266
COCc1cc(C)nc(OCC(=O)N/N=C/c2ccc(-c3cc([N+](=O)[O-])ccc3Cl)o2)c1C#N	none
Cc1ccc2c(CSc3nnc(C4CC4)n3N)cc(=O)oc2c1	GSH fluor 262
CC1=C(C(=O)OCC(C)C)C(c2cccs2)NC(=S)N1 (stereo unspecified)	none
CN(Cc1ccccc1)S(=O)(=O)c1ccc(NS(=O)(=O)Cc2ccccc2)cc1	Avidin bead fluor 50
O=C(CC(Nc1ccccc1)C(=O)O)c1ccccc1 (stereo unspecified)	GSH fluor 259
Cc1ccnc2nc(C(=O)Nc3nccs3)nn12	GSH fluor 253
CCn1c(SCC(=O)OCc2ccccc2)nc2c1c(=O)n(C)c(=O)n2C	none
O=C(Nc1ccc2c(c1)OCO2)N1CCN(c2ncc(C(F)(F)F)cc2Cl)CC1	GSH fluor 257
CC(C)NC(=O)CSCc1c(F)cccc1Cl	GSH fluor 121
C=CCn1c(-c2ccc(C)cc2)nc2ccccc21	Avidin bead fluor 47
CSc1ccccc1Nc1ncnc(N)n1	RGS7-Gao inconclusive (no result: GSH fluor)
Cc1cc(C)c2nc(-c3ccccn3)cc(C(=O)n3cccn3)c2c1	RGS7-Gao inconclusive
Nn1c(SCc2cn3ccsc3n2)nnc1-c1ccncc1	GSH fluor 266
O=C(COc1ccccc1)Nn1c(-c2ccccc2)nc2ccccc2c1=O	none
CC(=O)Nc1nc(C)c(CCC2OCCO2)c(=O)[nH]1	RGS7-Gao inconclusive (no result: GSH fluor)
CCN(CC)Cc1ccccc1Sc1ccccc1	none
